Results filed as inconclusive are left out. The source made the active and inactive calls. Unless noted, calls come from the whole dose curve; as a rule, active = well fitted curve in the direction sought with a large enough effect in the repeat runs; inconclusive = weak or mixed curves; inactive = no such curve, though single readings can be large; an effect the other way counts as inactive or inconclusive.
How the values were obtained:
[1] = qHTS assay to identify aromatase inhibitors - cell viability counter screen (AID 743084);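 note: cells stimulated with testosterone during compound exposure; nearly all actives have a fitted effect of over 55% in size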
[2] = target: Aryl hydrocarbon receptor (Homo sapiens) (UniProt P35869); assay: qHTS assay to identify small molecule that activate the aryl hydrocarbon receptor (AhR) signaling pathway (AID 743085); note: nearly all actives have a fitted effect of over 15% in size; note: potency is the fitted concentration of half-maximal effect;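 for activation: HG2L7.5c1 human HepG2 liver cells with stably integrated DRE-driven firefly reporter; series mostly up to about 70 µM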
Method in brief: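 A multiplexed format paired cell viability (CellTiter-Fluor fluorescence) with AhR-dependent luciferase output (ONE-Glo luminescence) in the same wells of HepG2 DRE-luc cells after 24 h compound exposure at 37C.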

[3] = qHTS assay to identify small molecule that activate the aryl hydrocarbon receptor (AhR) signaling pathway - cell viability counter screen (AID 743086);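 note: HepG2 liver cells carrying the AhR DRE luciferase reporter; series mostly up to about 70 µM; nearly all actives have a fitted effect of over 45% in size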
Method in brief: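 Cytotoxicity counter screen: CellTiter-Fluor signal (30 min, 37 C) in 4000 HepG2 cells/well carrying the DRE-luciferase reporter, following 24 h compound exposure at 37 C.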

[4] = qHTS assay to identify small molecule antagonists of the peroxisome proliferator-activated receptor gamma (PPARg) signaling pathway - cell viability counter screen (AID 743194); note: nearly all actives have a fitted effect of over 55% in size
Method in brief: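 Viability was measured as CellTiter-Glo luminescence in GeneBLAzer PPARg UAS-bla HEK293H cells. These cells had been exposed 17 h at 37 C to compounds together with rosiglitazone at 50 nM final, with the beta-lactamase readout taken in the same wells.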

[5] = qHTS assay for small molecule agonists of the antioxidant response element (ARE) signaling pathway (AID 743202; active = well fitted activation curve with a large enough effect in the signal ratio in the repeat runs, not every such curve was filed as active; the % refers to the signal ratio)
Method in brief: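 After 16 hours of compound treatment at 37 C, HepG2 cells with a stably integrated ARE-driven beta-lactamase reporter were loaded 2 hours at room temperature with LiveBLAzer B/G FRET substrate and fluorescence intensity measured.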

[6] = qHTS assay for small molecule agonists of the antioxidant response element (ARE) signaling pathway - cell viability counter screen (AID 743203; calls by dose curve; note: nearly all actives have a fitted effect of over 55% in size)
Method in brief: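 Cytotoxicity was tested in parallel with the ARE reporter screen. ARE-bla HepG2 cells were exposed to compounds for 16 hrs, and viability was taken from CellTiter-Glo luminescence.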

[7] = qHTS assay for small molecule activators of the heat shock response signaling pathway - cell viability counter screen (AID 743209); note: nearly all actives have a fitted effect of over 50% in size
Method in brief: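 Cytotoxicity counter screen run in parallel with the HSE beta-lactamase reporter, using the same wells. HeLa HSE-bla cells received compound for 5 h at 37 C; ATP-based CellTiter-Glo luminescence was measured after 30 min at room temperature.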

[8] = qHTS assay for small molecule activators of the heat shock response signaling pathway (AID 743210; active = well fitted activation curve with a large enough effect in the signal ratio in the repeat runs, with a control signal flat, not every such curve was filed as active; the % refers to the signal ratio; note: series mostly up to about 63 µM)
Method in brief: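 Compound exposure lasted 5 h at 37 C in HeLa cells carrying a heat-shock-element-driven beta-lactamase reporter. Read-out: fluorescence intensity after 2.5 h room-temperature loading with LiveBLAzer B/G FRET substrate.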

[9] = qHTS assay to identify small molecule agonists of the peroxisome proliferator-activated receptor delta (PPARd) signaling pathway - cell viability counter screen (AID 743211); note: nearly all actives have a fitted effect of over 55% in size
Method in brief: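 Tox21 library compounds, delivered in DMSO, were incubated 17 h with PPARd-bla HEK293H cells; cytotoxicity was taken from CellTiter-Glo luminescence read 30 min after reagent addition.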

[10] = target: Peroxisome proliferator-activated receptor delta (Homo sapiens) (UniProt Q03181); assay: qHTS assay to identify small molecule agonists of the peroxisome proliferator-activated receptor delta (PPARd) signaling pathway (AID 743212; calls by dose curve)
Method in brief: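 Beta-lactamase reporter readout: a ratiometric FRET signal from the LiveBLAzer substrate after 2 h at room temperature. Compound exposure at 37 °C in PPARδ-bla HEK293H cells driven by an upstream activator sequence.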

[11] = qHTS assay to identify small molecule antagonists of the peroxisome proliferator-activated receptor delta (PPARd) signaling pathway - cell viability counter screen (AID 743213); note: nearly all actives have a fitted effect of over 50% in size
Method in brief: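 PPARd-bla HEK293H cells (3000/well) got compound plus 300 nM L165041 agonist for 17 h at 37 C. Viability in the same wells came from CellTiter-Glo luminescence after 30 min at room temperature.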

[12] = target: Peroxisome proliferator-activated receptor delta (Homo sapiens) (UniProt Q03181); assay: qHTS assay to identify small molecule antagonists of the peroxisome proliferator-activated receptor delta (PPARd) signaling pathway (AID 743215; active = well fitted inhibition curve with a large enough effect in the signal ratio in the repeat runs, not every such curve was filed as active; the % refers to the signal ratio;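 note: cells stimulated with agonist L165041 at 300 nM final during compound exposure; series mostly up to about 62 µM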)
Method in brief: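 Cells: HEK293H with a UAS-driven beta-lactamase reporter responsive to PPARd. Compounds were co-added with L165041 (300 nM, final) and incubated 17 h at 37 C before a 2 h room-temperature FRET substrate step and fluorescence reading.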

[13] = qHTS assay to identify small molecule agonists of the farnesoid-X-receptor (FXR) signaling pathway - cell viability counter screen (AID 743218); note: nearly all actives have a fitted effect of over 45% in size
Method in brief: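 Cells were seeded, left 5 h at 37 C and 5% CO2, then dosed with compound in DMSO for 16 h. After the beta-lactamase FRET read, CellTiter-Glo was added and luminescence measured 30 min later.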

[14] = target: Bile acid receptor (Homo sapiens) (UniProt Q96RI1); assay: qHTS assay to identify small molecule agonists of the farnesoid-X-receptor (FXR) signaling pathway (AID 743220; active = well fitted activation curve with a large enough effect in the signal ratio in the repeat runs, not every such curve was filed as active; the % refers to the signal ratio)
Method in brief: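 FXR-UAS-bla HEK 293T cells carrying a UAS-driven beta-lactamase reporter were plated for 5 h at 37C/5% CO2, then exposed to DMSO-dissolved Tox21 10K compounds for 16 h at 37C. A LiveBLAzer B/G FRET substrate was loaded for 2 h at room temperature before fluorescence reading.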

[15] = qHTS assay to identify small molecule antagonists of the farnesoid-X-receptor (FXR) signaling pathway - cell viability counter screen (AID 743221; active = well fitted cell-killing curve with a large enough effect in the repeat runs, not every such curve was filed as active; note: nearly all actives have a fitted effect of over 50% in size)
Method in brief: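 Cytotoxicity is taken from ATP luminescence (CellTiter-Glo, 30 min, room temperature) in FXR-bla HEK 293T cells previously incubated 16 h at 37 C with compound and chenodeoxycholic acid at 50 uM final.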

[16] = target: Vitamin D3 receptor (Homo sapiens) (UniProt P11473); assay: qHTS assay to identify small molecule agonists of the vitamin D receptor (VDR) signaling pathway (AID 743222; calls by dose curve)
Method in brief: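 Cells carrying a VDR-driven beta-lactamase reporter are seeded at 2,000 per well and rested 4 h. Compounds in DMSO are added for 16 h at 37C, and FRET substrate fluorescence is measured after 2 h at room temperature.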

[17] = target: Peroxisome proliferator-activated receptor gamma (Homo sapiens) (UniProt P37231); assay: qHTS assay to identify small molecule agonists of the peroxisome proliferator-activated receptor gamma (PPARg) signaling pathway (AID 743094; active = well fitted activation curve with a large enough effect in the signal ratio in the repeat runs, not every such curve was filed as active; the % refers to the signal ratio)
Method in brief: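 Cells from the PPARg UAS-bla HEK293H line are plated and incubated 5 h at 37C. Compounds in DMSO are pinned in and left 17 h at 37C. LiveBLAzer B/G substrate is then added for 1 h at room temperature before fluorescence is measured.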

[18] = target: Vitamin D3 receptor (Homo sapiens) (UniProt P11473); assay: qHTS assay to identify small molecule antagonists of the vitamin D receptor (VDR) signaling pathway (AID 743223; active = well fitted inhibition curve with a large enough effect in the signal ratio in the repeat runs, not every such curve was filed as active; the % refers to the signal ratio)
Method in brief: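 Quantitative HTS in VDR-bla reporter cells stimulated with 1alpha,25-dihydroxyvitamin D3, 3 nM final. Compound exposure 16 h, 37C, 5% CO2. Read-out: beta-lactamase FRET substrate fluorescence, 2 h RT.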

[19] = target: Peroxisome proliferator-activated receptor gamma (Homo sapiens) (UniProt P37231); assay: qHTS assay to identify small molecule antagonists of the peroxisome proliferator-activated receptor gamma (PPARg) signaling pathway (AID 743191; calls by dose curve; note: series mostly up to about 63 µM; nearly all actives have a fitted effect of over 30% in size)
Method in brief: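 Beta-lactamase reporter under UAS control in HEK293H PPARg-bla cells; compound treatment 17 h at 37C. Read-out: fluorescence intensity after 1 h room-temperature incubation with LiveBLAzer B/G FRET substrate.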

[20] = target: Bile acid receptor (Homo sapiens) (UniProt Q96RI1); assay: qHTS assay to identify small molecule antagonists of the farnesoid-X-receptor (FXR) signaling pathway (AID 743217; active = well fitted inhibition curve with a large enough effect in the signal ratio in the repeat runs, not every such curve was filed as active; the % refers to the signal ratio)
Method in brief: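 Cells carrying a UAS-driven beta-lactamase reporter (GeneBLAzer FXR-UAS-bla HEK 293T) were plated and rested 5 h at 37 °C. Compounds in DMSO were added alongside chenodeoxycholic acid agonist at 50 uM final and left 16 h at 37 °C before FRET substrate readout.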

Measured: Potency

Chain of Aryl hydrocarbon receptor (Homo sapiens) (P35869 whole entry, looked up): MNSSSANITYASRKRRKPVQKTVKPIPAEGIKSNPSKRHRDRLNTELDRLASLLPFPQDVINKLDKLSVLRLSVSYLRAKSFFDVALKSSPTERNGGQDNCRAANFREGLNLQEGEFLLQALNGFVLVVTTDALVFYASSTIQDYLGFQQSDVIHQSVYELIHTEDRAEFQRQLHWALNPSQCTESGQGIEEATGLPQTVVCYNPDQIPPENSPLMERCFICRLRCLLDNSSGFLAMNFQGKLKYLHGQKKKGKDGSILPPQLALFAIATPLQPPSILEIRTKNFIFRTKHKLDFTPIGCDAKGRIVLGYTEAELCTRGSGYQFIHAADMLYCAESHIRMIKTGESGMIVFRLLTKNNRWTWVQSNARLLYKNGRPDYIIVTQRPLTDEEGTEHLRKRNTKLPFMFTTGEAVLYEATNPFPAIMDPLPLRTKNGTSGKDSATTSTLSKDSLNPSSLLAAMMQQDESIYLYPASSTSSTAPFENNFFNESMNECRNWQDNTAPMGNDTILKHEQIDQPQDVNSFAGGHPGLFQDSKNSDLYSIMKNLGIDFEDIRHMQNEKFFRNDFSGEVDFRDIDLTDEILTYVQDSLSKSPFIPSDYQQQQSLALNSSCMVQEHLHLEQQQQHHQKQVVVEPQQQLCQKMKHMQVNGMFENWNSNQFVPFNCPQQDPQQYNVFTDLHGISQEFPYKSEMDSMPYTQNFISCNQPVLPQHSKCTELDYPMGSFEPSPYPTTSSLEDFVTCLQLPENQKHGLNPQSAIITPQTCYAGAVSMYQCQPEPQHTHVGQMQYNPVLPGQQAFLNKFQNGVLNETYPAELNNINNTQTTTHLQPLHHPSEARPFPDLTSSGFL
Chain of Peroxisome proliferator-activated receptor gamma (Homo sapiens) (P37231 whole entry, looked up): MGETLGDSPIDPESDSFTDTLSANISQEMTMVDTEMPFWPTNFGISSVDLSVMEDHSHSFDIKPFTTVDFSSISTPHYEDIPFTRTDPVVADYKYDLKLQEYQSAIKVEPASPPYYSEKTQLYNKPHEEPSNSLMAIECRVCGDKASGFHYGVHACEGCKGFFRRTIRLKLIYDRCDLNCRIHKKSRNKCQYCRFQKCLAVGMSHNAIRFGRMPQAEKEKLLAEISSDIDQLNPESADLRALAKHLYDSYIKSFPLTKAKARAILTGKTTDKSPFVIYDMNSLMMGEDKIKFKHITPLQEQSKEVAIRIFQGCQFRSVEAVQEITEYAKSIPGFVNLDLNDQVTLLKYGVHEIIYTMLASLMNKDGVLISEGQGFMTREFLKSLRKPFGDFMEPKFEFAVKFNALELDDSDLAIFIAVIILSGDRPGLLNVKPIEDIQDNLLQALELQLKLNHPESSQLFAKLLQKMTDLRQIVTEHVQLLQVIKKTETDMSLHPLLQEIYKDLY
Chain of Peroxisome proliferator-activated receptor delta (Homo sapiens) (Q03181 whole entry, looked up): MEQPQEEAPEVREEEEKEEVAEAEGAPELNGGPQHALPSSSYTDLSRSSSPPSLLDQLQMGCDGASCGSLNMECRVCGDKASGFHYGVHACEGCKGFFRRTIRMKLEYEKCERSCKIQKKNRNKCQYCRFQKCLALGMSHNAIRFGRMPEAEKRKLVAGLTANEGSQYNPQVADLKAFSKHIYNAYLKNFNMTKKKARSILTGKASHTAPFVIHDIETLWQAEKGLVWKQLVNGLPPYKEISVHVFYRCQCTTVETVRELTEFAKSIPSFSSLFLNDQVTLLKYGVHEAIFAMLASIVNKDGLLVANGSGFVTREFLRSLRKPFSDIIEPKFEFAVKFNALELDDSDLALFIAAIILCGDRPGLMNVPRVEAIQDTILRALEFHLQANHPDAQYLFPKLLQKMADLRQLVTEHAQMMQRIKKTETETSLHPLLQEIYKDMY
Chain of Bile acid receptor (Homo sapiens) (Q96RI1 whole entry, looked up): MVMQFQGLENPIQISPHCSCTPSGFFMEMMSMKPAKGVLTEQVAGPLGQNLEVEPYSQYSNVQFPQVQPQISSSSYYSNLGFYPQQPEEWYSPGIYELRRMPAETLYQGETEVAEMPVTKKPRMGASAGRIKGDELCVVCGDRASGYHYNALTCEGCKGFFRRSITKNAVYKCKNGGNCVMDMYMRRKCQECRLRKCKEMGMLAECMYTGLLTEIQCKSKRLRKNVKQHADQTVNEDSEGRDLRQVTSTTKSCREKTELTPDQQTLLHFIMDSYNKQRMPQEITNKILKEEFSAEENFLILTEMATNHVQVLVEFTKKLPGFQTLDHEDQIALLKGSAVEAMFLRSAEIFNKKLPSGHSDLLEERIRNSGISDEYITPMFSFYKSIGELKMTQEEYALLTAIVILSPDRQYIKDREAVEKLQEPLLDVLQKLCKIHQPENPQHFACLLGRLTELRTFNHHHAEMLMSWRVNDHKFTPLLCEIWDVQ
Chain of Vitamin D3 receptor (Homo sapiens) (P11473 whole entry, looked up): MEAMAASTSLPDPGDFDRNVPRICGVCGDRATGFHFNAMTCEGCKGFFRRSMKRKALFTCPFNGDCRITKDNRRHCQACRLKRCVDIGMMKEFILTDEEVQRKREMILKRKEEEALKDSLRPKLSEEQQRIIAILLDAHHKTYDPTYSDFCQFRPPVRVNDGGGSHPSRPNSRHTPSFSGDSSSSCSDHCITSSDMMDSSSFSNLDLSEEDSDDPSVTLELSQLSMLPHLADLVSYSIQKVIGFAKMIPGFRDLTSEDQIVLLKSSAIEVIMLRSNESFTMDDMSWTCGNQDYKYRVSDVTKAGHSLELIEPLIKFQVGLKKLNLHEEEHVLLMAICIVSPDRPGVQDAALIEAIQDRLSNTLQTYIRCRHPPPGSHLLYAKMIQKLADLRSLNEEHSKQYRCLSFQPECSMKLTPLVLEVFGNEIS

O=C1NC2NC(=O)NC2N1 (stereo not drawn)
inactive: [1] | [2] | [3] | [4] | [5] | [6] | [7] | [8] | [9] | [10] | [11] | [12] | [13] | [14] | [15] | [16]

C=CCOc1cc(Cl)ccc1C(=O)NCCN(CC)CC
inactive: [1] | [2] | [17] | [4] | [5] | [6] | [7] | [8] | [12] | [13] | [15] | [16] | [18]

CC(C)C(=O)c1ccccc1
inactive: [1] | [3] | [17] | [19] | [4] | [5] | [6] | [7] | [8] | [9] | [10] | [11] | [12]

CCOC(=O)CCCCCCCCC(=O)OCC
inactive: [1] | [3] | [17] | [19] | [4] | [5] | [6] | [7] | [8] | [11] | [13] | [15] | [16]

Cc1ccc2c(c1)c1c3n2CCNC3CCC1 (stereo not drawn)
inactive: [1] | [5] | [6] | [7] | [9] | [15] | [18]
active: [2] 10.6 µM

CCCCC[Si](OCC)(OCC)OCC
inactive: [1] | [3] | [17] | [19] | [4] | [5] | [6] | [7] | [8] | [9] | [10] | [11] | [12] | [15]

C[CH2][Ge]([Cl])([CH2]C)[CH2]C
inactive: [1] | [3] | [17] | [19] | [4] | [5] | [6] | [7] | [8] | [9] | [10] | [11] | [12] | [20] | [13] | [14] | [15] | [16]

C[C@@H]1C[C@H]2[C@@H]3C[C@H](F)C4=CC(=O)C=C[C@]4(C)[C@@]3(F)[C@@H](O)C[C@]2(C)[C@@]1(O)C(=O)CO
inactive: [1] | [2] | [3] | [4] | [5] | [6] | [7] | [8] | [9] | [13] | [15] | [16] | [18]

From PubChem BioAssay (Tox21)
